Test results taken from PubChem BioAssay (NCATS).
“And” between values parts separate entries of the source, which are not always exact repeats. Equal values may be shown once. Inconclusive results are not listed. Unmarked numbers belong to inactive results. The source made the active and inactive calls. Calls follow the shape of the dose curve; as a rule, active = well fitted inhibition curve with a large enough effect; inconclusive = small, poorly fitted or top-dose-only effect; inactive = no such curve, though single readings can be large or run the other way.

Molecular target: Cytochrome P450 3A4 (Homo sapiens) (UniProt P08684)
Sequence (P08684 whole entry, looked up): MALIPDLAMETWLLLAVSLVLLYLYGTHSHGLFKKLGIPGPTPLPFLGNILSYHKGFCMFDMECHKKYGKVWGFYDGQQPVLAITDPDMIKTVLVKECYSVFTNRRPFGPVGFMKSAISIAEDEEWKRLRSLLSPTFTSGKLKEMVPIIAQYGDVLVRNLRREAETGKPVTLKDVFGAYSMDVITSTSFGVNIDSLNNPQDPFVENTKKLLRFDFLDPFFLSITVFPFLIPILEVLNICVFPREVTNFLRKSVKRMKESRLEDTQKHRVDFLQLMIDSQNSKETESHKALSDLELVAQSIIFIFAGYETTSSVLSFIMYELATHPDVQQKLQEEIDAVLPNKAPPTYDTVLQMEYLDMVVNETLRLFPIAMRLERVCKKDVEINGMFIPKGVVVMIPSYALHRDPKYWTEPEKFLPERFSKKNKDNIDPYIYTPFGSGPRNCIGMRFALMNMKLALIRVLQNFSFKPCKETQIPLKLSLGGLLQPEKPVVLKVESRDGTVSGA
Assay: qHTS Assay for Inhibitors and Substrates of Cytochrome P450 3A4 (AID 884); also: nearly all actives have a fitted effect of over 50% in size
Details: recombinant CYP3A4, Luciferin-PPXE luminescence; series mostly up to 57.1 µM; activity change, negative = inhibition: at the top concentration
Method: NIH Molecular Libraries Screening Centers Network [MLSCN]
NIH Chemical Genomics Center [NCGC]
The P450 gene superfamily is involved in the metabolism and clearance of xenobiotics. This assay used human CYP3A4 to measure the dealkylation of luciferin-6' phenylpiperazinylyl (Luciferin-PPXE; […]) to luciferin. The luciferin is then measured by luminescence after the addition of a luciferase detection reagent. Luciferin-PPXE concentration in the assay was equal to its KM for CYP3A4. Inhibitors and some substrates limit the production of luciferin, and decrease measured luminescence.
NCGC Assay Protocol Summary:
Two uL of enzyme and substrate mix (final concentrations: 20nM CYP3A4, 25uM Luciferin-PPXE, 200mM KPO4) were dispensed into a white, solid bottom 1536-well microtiter plate. 23nL of compound was transferred by a pin tool. The plate was incubated at RT for 10 min. Two uL of an NADPH regeneration solution (Promega supplied reagent) was dispensed and the reaction was allowed to continue for 60 min at RT. Then the reaction was stopped by reconstituted luciferin detection buffer. After another 20 min of incubation the plate was read on the ViewLux (Perkin Elmer) at 60 sec exposure and 2x2 binning. This protocol was carried out with Promega-Glo reagents and further information can be found at http://www.promega.com/tbs/tb325/tb325.pdf. Data were normalized to the to AC100 inhibition (57 uM ketoconazole).
Keywords: P450, CYP3A4, Luciferase, MLSMR, MLSCN, NIH Roadmap, qHTS, NCGC
% is scaled to controls: 0 for no effect and ±100 for the full control effect; potency is read from the fitted curve at half-maximal effect.

SMILES	activity change, negative = inhibition [%]	Potency
O=Cc1ccco1	7.85	–
COc1ccc2[nH]cc(CCN)c2c1	-11.4	–
Clc1ccccc1Cl	-2.73	–
O=S1(=O)N(CCN2CC=C(c3c[nH]c4cc(F)ccc34)CC2)c2cccc3c2N1CCC3	–	5.01 µM (active)
O=C1C=C2C=C[C@@H]3C[C@@]2(O1)[C@H]1CCCCN31	-26.7	–
CCS(=O)(=O)Nc1cccc(C(=C2CCCCC2)c2cnc[nH]2)c1	–	0.316 µM (active)
O=C/C=C/c1ccccc1	–	inactive
O=[N+]([O-])c1ccc(F)c([N+](=O)[O-])c1	-28.5	–
S=C=S	-10.8	–
C[N+]1(C)[C@@H]2CC[C@H]1CC(OC(=O)c1c[nH]c3ccccc13)C2 (stereo not given in full)	–	7.94 µM (active)
CCOC(=O)c1ccccc1C(=O)OCC	–	inactive
O=C(O)C(Cl)(Cl)Cl	–	inactive
O=CC=O	-13.1	–
ClC(Cl)(Cl)Cl	–	inactive
CC(N)Cc1ccc(O)cc1 (stereo not given)	-11	–
C[C@H]1CCC[C@H](O)CCCCCc2cc(O)cc(O)c2C(=O)O1	–	3.98 µM (active)
CC(C)(C)c1cc(O)ccc1O	–	inactive
COc1ccc(OC)c(C(O)C(C)N)c1 (stereo not given)	-17	–
NNC(N)=O	-10.6	–
CC1OC1P(=O)(O)O (stereo not given)	-4.66	–

SMILES	activity change, negative = inhibition [%]	Potency
CN(N=O)c1ccc(O)c(O)c1	-20.7	–
[N-]=[N+]=CC(=O)OCC(N)C(=O)O (stereo not given)	-5.84	–
Cc1c2ccncc2c(C)c2c1[nH]c1ccccc12	–	158 nM (active) and 398 nM (active)
Oc1cc(Cl)c(Cl)cc1Cl	-9.43	–
O=[N+]([O-])c1ccccc1	-9.1	–
O=c1c2ccccc2[se]n1-c1ccccc1	–	3.98 µM (active) and 25.1 µM (active)
C=CCC1(C(C)CCC)C(=O)N=C(S)NC1=O (stereo not given)	–	12.6 µM (active)
COc1ccc2c(c1)/C(=C/c1cnc[nH]1)C(=O)N2	–	0.794 µM (active)
Nc1ccc(CCN2CCN(c3cccc(C(F)(F)F)c3)CC2)cc1	–	7.94 µM (active)
CCCn1c(C)c(C(=O)c2ccc3ccccc3c2)c2ccccc21	-0.744	–
CN1C2CCC1CC(OC(c1ccccc1)c1ccccc1N)C2 (stereo not given)	-24.9	–
COC1=CC(=O)O[C@@H](/C=C/c2ccccc2)C1	-1.62	–
COc1ccc2c(c1)c(CCN1CCOCC1)c(C)n2C(=O)c1cccc(Cl)c1Cl	–	3.16 µM (active)
O=C1CCO1	-12	–
[O]=[Cd]	-8.8	–
ClCC1CO1 (stereo not given)	2.53	–
CCC(=O)O[C@@](Cc1ccccc1)(c1ccccc1)[C@@H](C)CN(C)C	–	5.01 µM (active)
Clc1ccc(Cl)cc1	-10.2	–
CCCCCCCCOC(=O)c1ccccc1C(=O)OCCCCCCCC	-42.9	–
CCCCCl	-4.48	–
